High-throughput results (PubChem)
FLuc counter: counter-screen for miR-21 project: firefly luciferase inhibitors or activators. hit rate 6.9% among 360,000. purified FLuc, Km substrates, luminescence inhibition. P08659. Potency, µM (doses to about 57.5 µM), actives largely listed as inhibitors; note: nearly all actives have a fitted effect of over 55% in size
Target sequence (P08659 whole entry, looked up): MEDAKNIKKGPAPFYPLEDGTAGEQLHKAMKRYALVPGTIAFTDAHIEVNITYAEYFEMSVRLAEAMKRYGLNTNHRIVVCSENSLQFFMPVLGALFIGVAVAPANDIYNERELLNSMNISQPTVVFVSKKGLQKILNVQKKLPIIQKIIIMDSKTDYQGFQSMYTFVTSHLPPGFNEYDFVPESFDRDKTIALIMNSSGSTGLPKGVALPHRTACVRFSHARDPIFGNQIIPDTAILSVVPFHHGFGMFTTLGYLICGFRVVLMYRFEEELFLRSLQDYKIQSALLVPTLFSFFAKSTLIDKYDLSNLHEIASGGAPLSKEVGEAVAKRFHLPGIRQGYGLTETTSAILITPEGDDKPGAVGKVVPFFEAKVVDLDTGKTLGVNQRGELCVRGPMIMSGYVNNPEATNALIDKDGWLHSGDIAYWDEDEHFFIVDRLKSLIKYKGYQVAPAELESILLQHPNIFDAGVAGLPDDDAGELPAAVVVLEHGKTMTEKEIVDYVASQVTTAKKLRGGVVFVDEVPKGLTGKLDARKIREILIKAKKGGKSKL
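Purified P. pyralis luciferase (10nM final) with 10uM D-luciferin and 10uM ATP (Km levels) in 50mM Tris acetate pH 7.5, 10mM Mg acetate, 0.01% Tween-20, 0.05% BSA; qHTS 6-point titration, ~60 µM downward; luminescence read.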
ELG1 genotoxic: induces genotoxicity in HEK293T cells with luciferase-tagged ELG1 | HEK293T ELG1-luciferase reporter, luminescence, 16 h | Potency, µM (series often up to 46 µM), hits mostly activators | hit rate 1.3% among 330,000 | AID 504466; note: nearly all actives have a fitted effect of over 60% in size
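Quantitative HTS format in 1536-well plates. HEK293T ELG1-luciferase reporter cells receive test compound and are incubated 16 hr at 37 °C, 5% CO2; ONE-Glo added, 30 min room temperature, then luminescence read.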
Luc counter: blocks Kinase-Glo luciferase, a counter-screen artifact; hit rate 0.28% among 200,000; Potency, µM (top dose mostly 38.3 µM), most hits filed as inhibitors; Q27757; Kinase-Glo luciferase, ATP luminescence, 8 min; note: nearly all actives have a fitted effect of over 60% in size
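Luminescence was the read-out, taken after 8-minute incubation at ambient temperature. Luciferase turned over luciferin with 10 uM ATP in imidazole pH 7.2 buffer containing KCl, MgCl2, Tween 20 and BSA.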
Rab9 promoter act: Rab9 promoter activation; hit rate 2.8% among 320,000; Potency, µM (doses to about 9.22 µM), usual class: activators; AID 485297; Huh7 Rab9 promoter-luciferase reporter, luminescence, 24 h; note: nearly all actives have a fitted effect of over 60% in size
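Cell-based reporter: Huh7 stable for Rab9 promoter-driven luciferase, plated in reduced-serum medium with 10% FBS at 1500 cells/well, compound-treated 24 h at 37 °C, luminescence read after 10 min reagent.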
SMN2 splice enh: increases expression of the SMN2 splice variant; AID 1458; Potency, µM (top dose mostly 46.1 µM), actives largely listed as activators; hit rate 2.8% among 210,000; HEK293 SMN2-luciferase splicing reporter, luminescence, 30-36 h; note: nearly all actives have a fitted effect of over 55% in size
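qHTS luciferase splicing reporter: luminescence rises when SMN2 exon 7 is included in transfected HEK293 cells. Compound exposure lasted 30-36 h at 37C, with 4.5 mM final sodium butyrate as control, followed by a ONE-Glo read.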
NPC1 promoter act: activates the NPC1 promoter | Huh7 NPC1 promoter luciferase reporter, 24 h | Potency, µM (highest dose often 9.22 µM), most hits filed as activators | hit rate 2.4% among 320,000; note: nearly all actives have a fitted effect of over 60% in size
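Huh7 cells stably carrying NPC1 promoter–luciferase, plated in Opti-MEM with 10% FBS for 2 h, were exposed to compound in DMSO for 24 h at 37 °C; luciferase reagent was added for 10 min and luminescence read.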
Of the large screens only hits and unclear results are named; the others gave an inactive call. A selection: hits, their analogues and other compounds. The true share with any hit is near 7.3%. Calls come from the whole dose curve; as a rule, active = well fitted curve in the direction sought with a large enough effect; inconclusive = small, poorly fitted or top-dose-only effect, or another doubt; inactive = no such curve, though single readings can be large; an effect the other way counts as inactive or inconclusive.

COc1ccc(C(=O)Sc2ccc(Cl)cc2)cc1OC	FLuc counter 2.69µM
Nc1cc(Nc2ccc(Br)cc2)nc(N)n1	FLuc counter 13µM, ELG1 genotoxic inconclusive, Rab9 promoter act inconclusive, NPC1 promoter act 3.5µM (no result: Luc counter, SMN2 splice enh)
COc1ccc(-n2ncc3c(NC(C)C)ncnc32)cc1	FLuc counter 1.3µM, ELG1 genotoxic inconclusive, Rab9 promoter act 0.32µM, SMN2 splice enh 2.8µM, NPC1 promoter act 0.28µM
COc1cccc(Nc2nnc(SCC(=O)N(CC(C)C)CC(C)C)s2)c1	FLuc counter 11µM (no result: Luc counter, SMN2 splice enh)
Cc1nn(C)cc1/C=N/NC(=O)c1ccco1	FLuc counter 16.9µM, Rab9 promoter act inconclusive (no result: Luc counter, SMN2 splice enh)
CCOC(=O)N1CCN(C(=O)CSc2nc(-c3cccc(C)c3)ns2)CC1	FLuc counter 16.9µM
COc1ccc(S(=O)(=O)Nc2cc(C(=O)NCCC(C)C)ccc2N2CCOCC2)cc1	none
Cc1c(CC(=O)O)c(=O)oc2c(C)c3occ(-c4ccccc4)c3cc12	none (no result: Luc counter, SMN2 splice enh)
Cn1c(=O)c(/C=C/c2ccc(F)cc2)nc2ccccc21	FLuc counter 6.7µM (no result: SMN2 splice enh)
Cc1ccc(NNC2CC(=O)N(c3cccc(Cl)c3)C2=O)cc1 (centres undefined)	none
COc1cccc(Nc2nnc(SCN3C(=O)c4ccccc4C3=O)s2)c1	none
Cc1cccc(N2CCN(C(c3ccncc3)c3nnnn3C(C)(C)C)CC2)c1C (centres undefined)	none
COc1cccc(CN2CCN(C(=O)C3CCC(=O)N(C4CCCC4)C3)CC2)c1 (centres undefined)	none (no result: Luc counter, SMN2 splice enh)
Cn1ncc([N+](=O)[O-])c1C(=O)Nc1ccc(Cl)cc1	none (no result: Luc counter, SMN2 splice enh)
CC(=O)c1c(C)[nH]c(C(=O)Nc2cccc(S(=O)(=O)N(C)c3ccccc3)c2)c1C	none (no result: Luc counter, SMN2 splice enh)
Cc1cc(C(=O)COC(=O)c2cccn2C)c(C)n1Cc1ccco1	FLuc counter 0.6µM, ELG1 genotoxic 0.41µM, Rab9 promoter act 0.63µM, SMN2 splice enh inconclusive, NPC1 promoter act 0.79µM
CC1=N/C(=C/c2cc(Br)cc(Br)c2O)C(=O)O1	none (no result: Luc counter, SMN2 splice enh)
COc1ccc(/C=N\NC(=O)c2sccc2C)cc1Cn1nc(C)cc1C	ELG1 genotoxic 9.2µM (no result: Luc counter, SMN2 splice enh)
Cc1ccc(C(=O)COC(=O)[C@@H](NC(=O)c2ccco2)C(C)C)s1	none (no result: FLuc counter, Luc counter, Rab9 promoter act, SMN2 splice enh, NPC1 promoter act)
Cc1nn(C)c(C(=O)N/N=C/c2ccc(Br)cc2)c1Cl	none
O=C(N/N=C/c1coc2ccccc2c1=O)c1ccc(Cl)cc1	none (no result: Luc counter, SMN2 splice enh)
COc1ccc(/C=C/C(=O)OCC(=O)Nc2ccc3c(c2)OCO3)cc1	none (no result: Luc counter, SMN2 splice enh)
O=c1[nH]c2ccccc2nc1/C=C(\O)c1cccs1	FLuc counter inconclusive, ELG1 genotoxic inconclusive, Rab9 promoter act 3.2µM, NPC1 promoter act 4µM (no result: SMN2 splice enh)
Cc1ccc(-c2cnc3cc(C)nn3c2)cc1	FLuc counter 2.1µM, Rab9 promoter act 0.45µM, SMN2 splice enh 13µM, NPC1 promoter act 0.71µM
O=C(O)c1sc2cccc(Cl)c2c1Cl	FLuc counter 5.4µM (no result: SMN2 splice enh)
COc1ccc(C(=O)COC(=O)CCc2ccccc2)cc1	FLuc counter 27µM (no result: Luc counter, SMN2 splice enh)
CCCCOC(=O)c1sc2nc(C)cc(C)c2c1N	FLuc counter 11µM, ELG1 genotoxic inconclusive, Rab9 promoter act 2.8µM, NPC1 promoter act 3.5µM (no result: Luc counter, SMN2 splice enh)
CCc1ccccc1NC(=O)C1CCC(CNS(=O)(=O)c2ccc3c(c2)CC(C)N3C(C)=O)CC1 (centres undefined)	none (no result: ELG1 genotoxic, Luc counter, Rab9 promoter act, SMN2 splice enh, NPC1 promoter act)
Cn1c(SCC(=O)N2c3ccccc3Sc3ccc(Cl)cc32)nnc1-c1ccco1	none
